# ChEMBL document CHEMBL2218924, “A broad activity screen in support of a chemogenomic map for kinase signalling research and drug discovery” (Biochem J, 2013)
# How the values were obtained:
# [1] = target: cAMP-dependent protein kinase catalytic subunit alpha (Homo sapiens) (UniProt P17612); conditions: at 1 µM
# [2] = target: cAMP-dependent protein kinase catalytic subunit alpha (Homo sapiens) (UniProt P17612); conditions: at 10 µM
# [3] = target: RAC-alpha serine/threonine-protein kinase (Homo sapiens) (UniProt P31749); conditions: at 1 µM
# Chain of RAC-alpha serine/threonine-protein kinase (Homo sapiens) (P31749 whole entry): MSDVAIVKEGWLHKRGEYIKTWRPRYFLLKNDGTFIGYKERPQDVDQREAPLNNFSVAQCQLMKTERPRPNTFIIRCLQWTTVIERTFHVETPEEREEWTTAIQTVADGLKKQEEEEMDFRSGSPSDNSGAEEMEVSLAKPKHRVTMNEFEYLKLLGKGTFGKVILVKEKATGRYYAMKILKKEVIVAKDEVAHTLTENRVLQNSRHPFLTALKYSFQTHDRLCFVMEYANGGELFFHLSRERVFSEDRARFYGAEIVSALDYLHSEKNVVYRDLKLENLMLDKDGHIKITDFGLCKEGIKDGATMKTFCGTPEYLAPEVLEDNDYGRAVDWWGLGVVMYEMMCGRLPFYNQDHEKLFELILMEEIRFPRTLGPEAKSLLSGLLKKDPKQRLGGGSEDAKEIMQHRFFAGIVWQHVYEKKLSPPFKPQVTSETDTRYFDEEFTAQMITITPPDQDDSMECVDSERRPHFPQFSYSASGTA
# [4] = target: RAC-alpha serine/threonine-protein kinase (Homo sapiens) (UniProt P31749); conditions: at 10 µM
# [5] = target: RAC-gamma serine/threonine-protein kinase (Homo sapiens) (UniProt Q9Y243); conditions: at 1 µM
# Chain of RAC-gamma serine/threonine-protein kinase (Homo sapiens) (Q9Y243 whole entry): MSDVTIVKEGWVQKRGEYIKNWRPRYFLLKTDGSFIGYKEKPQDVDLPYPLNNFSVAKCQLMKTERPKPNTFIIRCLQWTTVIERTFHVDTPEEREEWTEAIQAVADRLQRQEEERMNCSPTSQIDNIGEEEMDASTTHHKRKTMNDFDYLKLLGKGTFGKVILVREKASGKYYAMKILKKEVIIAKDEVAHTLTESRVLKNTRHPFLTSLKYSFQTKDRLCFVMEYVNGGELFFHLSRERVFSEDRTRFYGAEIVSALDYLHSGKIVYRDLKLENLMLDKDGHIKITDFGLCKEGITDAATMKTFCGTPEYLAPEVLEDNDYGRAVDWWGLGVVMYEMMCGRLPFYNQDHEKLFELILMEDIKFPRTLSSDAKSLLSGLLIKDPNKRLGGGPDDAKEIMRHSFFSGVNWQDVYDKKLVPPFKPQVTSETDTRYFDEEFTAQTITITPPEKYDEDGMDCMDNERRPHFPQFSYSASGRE
# [6] = target: RAC-gamma serine/threonine-protein kinase (Homo sapiens) (UniProt Q9Y243); conditions: at 10 µM
# [7] = target: Protein kinase C alpha type (Homo sapiens) (UniProt P17252); conditions: at 1 µM
# [8] = target: Protein kinase C alpha type (Homo sapiens) (UniProt P17252); conditions: at 10 µM
# [9] = target: Protein kinase C beta type (Homo sapiens) (UniProt P05771); conditions: at 1 µM
# Chain of Protein kinase C beta type (Homo sapiens) (P05771 2-671 limits assumed): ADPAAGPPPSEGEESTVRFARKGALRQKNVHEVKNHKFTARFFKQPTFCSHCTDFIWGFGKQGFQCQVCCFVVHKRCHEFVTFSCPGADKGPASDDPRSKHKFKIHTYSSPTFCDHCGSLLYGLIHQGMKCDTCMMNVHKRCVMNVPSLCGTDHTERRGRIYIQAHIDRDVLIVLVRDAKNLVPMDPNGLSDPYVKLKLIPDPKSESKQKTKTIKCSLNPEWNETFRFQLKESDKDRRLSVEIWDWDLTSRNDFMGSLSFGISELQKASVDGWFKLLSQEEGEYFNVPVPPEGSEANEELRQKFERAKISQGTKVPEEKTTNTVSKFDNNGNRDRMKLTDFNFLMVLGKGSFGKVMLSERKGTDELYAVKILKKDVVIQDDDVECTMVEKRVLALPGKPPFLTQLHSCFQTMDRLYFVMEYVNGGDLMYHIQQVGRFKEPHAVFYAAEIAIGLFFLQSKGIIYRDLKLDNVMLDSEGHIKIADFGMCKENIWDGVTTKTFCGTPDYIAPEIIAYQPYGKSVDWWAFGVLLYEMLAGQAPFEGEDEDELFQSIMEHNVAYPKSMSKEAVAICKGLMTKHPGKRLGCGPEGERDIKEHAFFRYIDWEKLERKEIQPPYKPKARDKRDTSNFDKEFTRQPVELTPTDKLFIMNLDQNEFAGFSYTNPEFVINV
# [10] = target: Platelet-derived growth factor receptor alpha (Homo sapiens) (UniProt P16234); conditions: at 10 µM
# Chain of Platelet-derived growth factor receptor alpha (Homo sapiens) (P16234 whole entry): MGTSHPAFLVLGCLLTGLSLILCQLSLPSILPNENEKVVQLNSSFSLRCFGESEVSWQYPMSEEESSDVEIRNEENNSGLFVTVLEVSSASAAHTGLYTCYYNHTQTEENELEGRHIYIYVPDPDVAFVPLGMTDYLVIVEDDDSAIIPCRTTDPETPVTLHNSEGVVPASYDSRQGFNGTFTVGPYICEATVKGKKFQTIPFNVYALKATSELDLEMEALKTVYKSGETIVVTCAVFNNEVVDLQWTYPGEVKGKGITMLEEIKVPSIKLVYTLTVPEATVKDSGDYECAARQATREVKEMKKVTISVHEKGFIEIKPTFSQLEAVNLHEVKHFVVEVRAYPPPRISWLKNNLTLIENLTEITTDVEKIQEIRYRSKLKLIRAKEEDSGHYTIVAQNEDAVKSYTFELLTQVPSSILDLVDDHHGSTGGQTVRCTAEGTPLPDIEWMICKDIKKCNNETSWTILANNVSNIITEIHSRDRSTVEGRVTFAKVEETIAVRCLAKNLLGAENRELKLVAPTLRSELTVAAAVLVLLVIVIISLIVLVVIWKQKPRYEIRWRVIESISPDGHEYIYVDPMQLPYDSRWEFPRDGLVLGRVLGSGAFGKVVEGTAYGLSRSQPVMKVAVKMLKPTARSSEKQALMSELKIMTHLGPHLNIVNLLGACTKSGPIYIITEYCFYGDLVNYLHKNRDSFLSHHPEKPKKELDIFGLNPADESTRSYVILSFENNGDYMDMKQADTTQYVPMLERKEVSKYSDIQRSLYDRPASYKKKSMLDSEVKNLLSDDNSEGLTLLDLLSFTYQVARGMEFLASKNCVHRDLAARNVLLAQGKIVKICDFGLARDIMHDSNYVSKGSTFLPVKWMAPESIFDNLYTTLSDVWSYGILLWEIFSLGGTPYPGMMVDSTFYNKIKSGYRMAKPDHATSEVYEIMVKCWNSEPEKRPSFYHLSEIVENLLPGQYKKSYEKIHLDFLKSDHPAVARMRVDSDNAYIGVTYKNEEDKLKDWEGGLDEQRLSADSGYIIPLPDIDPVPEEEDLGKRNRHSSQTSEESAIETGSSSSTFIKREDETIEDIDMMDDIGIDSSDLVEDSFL
# [11] = target: Platelet-derived growth factor receptor beta (Homo sapiens) (UniProt P09619); conditions: at 10 µM
# [12] = target: T1, 3-phosphoinositide-dependent protein kinase 1 (Homo sapiens) (UniProt O15530); conditions: at 1 µM
# T1 sequence (whole entry): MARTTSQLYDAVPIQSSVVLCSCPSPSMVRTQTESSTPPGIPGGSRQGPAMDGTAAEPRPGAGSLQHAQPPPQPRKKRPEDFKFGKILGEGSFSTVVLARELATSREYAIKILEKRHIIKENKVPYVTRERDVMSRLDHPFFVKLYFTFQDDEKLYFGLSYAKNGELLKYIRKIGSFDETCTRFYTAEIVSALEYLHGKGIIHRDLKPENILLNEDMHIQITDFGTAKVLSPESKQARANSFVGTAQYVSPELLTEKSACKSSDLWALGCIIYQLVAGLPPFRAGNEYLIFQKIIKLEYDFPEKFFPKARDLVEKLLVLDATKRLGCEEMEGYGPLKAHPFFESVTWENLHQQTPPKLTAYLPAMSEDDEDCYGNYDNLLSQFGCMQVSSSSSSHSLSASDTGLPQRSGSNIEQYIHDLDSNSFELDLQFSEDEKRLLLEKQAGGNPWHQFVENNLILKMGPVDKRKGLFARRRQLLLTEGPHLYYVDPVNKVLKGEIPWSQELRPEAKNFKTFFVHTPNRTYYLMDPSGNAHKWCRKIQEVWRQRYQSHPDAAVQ
# [13] = target: T1, 3-phosphoinositide-dependent protein kinase 1 (Homo sapiens); conditions: at 10 µM
# [14] = target: Protein kinase C beta type (Homo sapiens) (UniProt P05771); conditions: at 1 µM; remark: listed apart in the source
# [15] = target: Protein kinase C beta type (Homo sapiens) (UniProt P05771); conditions: at 10 µM
# [16] = target: Protein kinase C beta type (Homo sapiens) (UniProt P05771); conditions: at 10 µM; remark: listed apart in the source
# [17] = target: Protein kinase C gamma type (Homo sapiens) (UniProt P05129); conditions: at 1 µM
# [18] = target: Protein kinase C gamma type (Homo sapiens) (UniProt P05129); conditions: at 10 µM
# [19] = target: Protein kinase C delta type (Homo sapiens) (UniProt Q05655); conditions: at 1 µM
# Chain of Protein kinase C delta type (Homo sapiens) (Q05655 whole entry, looked up): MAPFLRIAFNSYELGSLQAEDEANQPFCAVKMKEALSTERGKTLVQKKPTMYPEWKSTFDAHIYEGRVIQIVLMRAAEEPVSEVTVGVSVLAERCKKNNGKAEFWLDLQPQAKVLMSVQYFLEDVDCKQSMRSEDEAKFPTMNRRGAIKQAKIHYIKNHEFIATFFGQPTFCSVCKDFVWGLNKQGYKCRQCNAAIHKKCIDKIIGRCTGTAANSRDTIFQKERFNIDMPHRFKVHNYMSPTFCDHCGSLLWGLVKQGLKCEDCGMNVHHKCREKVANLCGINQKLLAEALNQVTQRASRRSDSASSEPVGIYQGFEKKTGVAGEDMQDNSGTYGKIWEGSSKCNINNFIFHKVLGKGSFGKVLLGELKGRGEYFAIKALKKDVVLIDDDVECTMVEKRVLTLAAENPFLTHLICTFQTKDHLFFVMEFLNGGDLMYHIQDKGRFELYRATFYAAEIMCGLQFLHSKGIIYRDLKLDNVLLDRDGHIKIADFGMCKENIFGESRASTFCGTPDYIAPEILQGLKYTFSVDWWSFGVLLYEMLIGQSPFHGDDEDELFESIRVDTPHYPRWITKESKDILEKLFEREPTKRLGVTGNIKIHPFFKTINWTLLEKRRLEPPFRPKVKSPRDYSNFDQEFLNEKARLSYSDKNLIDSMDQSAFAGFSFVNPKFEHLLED
compound,measurement,setting,value
COc1ccc2c(c[n+](C)c3c4cc5c(cc4ccc23)OCO5)c1OC,residual activity,[1],98%
same,residual activity,[2],73%
same,residual activity,[3],98%
same,residual activity,[4],110%
same,residual activity,[5],82%
same,residual activity,[6],63%
same,residual activity,[7],110%
same,residual activity,[8],100%
same,residual activity,[9],87%
CC[n+]1c(/C=C/N(C)c2ccccc2)n(-c2ccccc2)c2ccc(-c3nc4ccccc4s3)cc21,residual activity,[3],99%
same,residual activity,[4],107%
c1ccc(-c2cnc(Nc3ccc(OCCN4CCCC4)cc3)s2)cc1,residual activity,[3],102%
same,residual activity,[4],115%
N#C/C(=C(\N)Sc1ccc(N)cc1)c1ccccc1C(F)(F)F,residual activity,[3],112%
same,residual activity,[4],108%
O=C1Nc2ccc3ncsc3c2/C1=C/c1c[nH]cn1,residual activity,[10],20%
same,residual activity,[11],29%
same,residual activity,[12],31%
same,residual activity,[13],6%
same,residual activity,[1],25%
same,residual activity,[2],5%
same,residual activity,[3],99%
same,residual activity,[4],106%
same,residual activity,[6],30%
same,residual activity,[7],67%
same,residual activity,[8],18%
same,residual activity,[14],55%
same,residual activity,[15],12%
same,residual activity,[9],67%
same,residual activity,[16],43%
same,residual activity,[17],69%
same,residual activity,[18],21%
same,residual activity,[19],15%
Ic1cccc(CSc2nnc(-c3ccncc3)o2)c1,residual activity,[3],116%
COc1cc(OC)c(/C=C2\C(=O)Nc3ccccc32)c(OC)c1,residual activity,[10],69%
same,residual activity,[1],100%
same,residual activity,[2],91%
same,residual activity,[5],103%
same,residual activity,[6],80%
same,residual activity,[14],105%
same,residual activity,[15],103%
same,residual activity,[9],103%
same,residual activity,[16],101%
same,residual activity,[17],98%
O=C(O)c1ccc2c3c1cccc3c(=O)n1c3ccccc3nc21,residual activity,[3],111%
same,residual activity,[4],100%
O=C(Nc1cccc(Nc2nccc(Nc3cccc(C(F)(F)F)c3)n2)c1)C1CC1,residual activity,[3],103%
same,residual activity,[4],104%
CN(C)CCCn1cc(C2=C(c3c[nH]c4ccccc34)C(=O)NC2=O)c2ccccc21,residual activity,[3],103%
same,residual activity,[4],104%
O=C1NC(=O)C(c2cn(CCCn3ccnc3)c3ccccc23)=C1Nc1ccccc1,residual activity,[3],104%
same,residual activity,[4],102%
COc1cc2ncnc(Nc3ccc(O)c(Br)c3)c2cc1OC,residual activity,[3],107%
same,residual activity,[4],105%
CO[C@H]1[C@@H](OC)C[C@H](C)[C@@H](OC)C2=CC(=O)C=C(NC(=O)/C(C)=C/C=C/[C@H](OC)[C@@H](OC(N)=O)/C(C)=C/[C@@H]1C)C2=O,residual activity,[3],112%
same,residual activity,[4],114%
CCN(CC)CCCCN1c2ccccc2Oc2ccc(Cl)cc21,residual activity,[3],104%
same,residual activity,[4],104%
O=C1Nc2ccccc2/C1=C1/Nc2ccccc2/C1=N\OCCC(O)CO (stereo not drawn),residual activity,[3],113%
same,residual activity,[4],101%
O=C(CCCc1ccc(-c2ccccc2F)cc1)Nc1ccc(O)cc1,residual activity,[3],103%
same,residual activity,[4],105%
COc1cc2c(cc1OC)-c1n[nH]c(Nc3cccc(F)c3)c1C2,residual activity,[3],107%
same,residual activity,[4],107%
Nc1ncnc2c1cnn2-c1ccccc1,residual activity,[3],96%
same,residual activity,[4],96%
O=C1NC(=O)/C(=C\c2ccc3nccnc3c2)S1,residual activity,[3],106%
same,residual activity,[4],108%
COc1ccc(Cl)cc1NC(=O)Nc1cc(C)nc2ccccc12,residual activity,[3],95%
same,residual activity,[4],94%
Oc1n[nH]c2nnc(-c3c(-c4ccccc4)nn4ccccc34)cc12,residual activity,[3],105%
same,residual activity,[4],111%
COc1ccc(OC)c2c(=S)c3ccccc3[nH]c12,residual activity,[3],109%
same,residual activity,[4],104%
Cc1nc(-c2ccccc2)c(-c2ccncc2)o1,residual activity,[3],110%
same,residual activity,[4],102%
CO[C@@H]1[C@H](N(C)C(=O)c2ccccc2)C[C@H]2O[C@]1(C)n1c3ccccc3c3c4c(c5c6ccccc6n2c5c31)C(=O)NC4,residual activity,[3],97%
same,residual activity,[4],99%
NC(=O)Nc1sc(-c2ccc(F)cc2)cc1C(N)=O,residual activity,[3],114%
same,residual activity,[4],109%
COc1ccc(C(=O)Nc2sc3c(c2C(N)=O)CCCC3)cc1OC,residual activity,[3],103%
same,residual activity,[4],109%
Cn1cnc2cc3c(Nc4cccc(Br)c4)ncnc3cc21,residual activity,[3],95%
same,residual activity,[4],109%
O=C(c1ccccc1)c1ccc(N2CCOCC2)cc1O,residual activity,[3],96%
same,residual activity,[4],98%
COc1cc2ncnc(Nc3ccc(Oc4ccccc4)cc3)c2cc1OC,residual activity,[3],108%
same,residual activity,[4],107%
COc1cc2ncnc(Nc3ccc(NC(=O)c4ccccc4)cc3)c2cc1OC,residual activity,[3],105%
same,residual activity,[4],110%
O=c1cc(N2CCOCC2)oc2c1ccc1ccccc12,residual activity,[3],103%
same,residual activity,[4],106%
COc1ccc(S(=O)(=O)N(CCO)c2ccccc2CN(C)C/C=C/c2ccc(Cl)cc2)cc1,residual activity,[3],116%
same,residual activity,[4],112%
Cc1ccc(NC2=CC(=O)c3sc(C)nc3C2=O)cc1,residual activity,[3],111%
same,residual activity,[4],107%
CN(C)c1ccc(/C=C2\C(=O)Nc3ccccc32)cc1,residual activity,[3],112%
same,residual activity,[4],121%
COc1ccc2c(c1)c(C1=C(c3c[nH]c4ccccc34)C(=O)NC1=O)cn2CCCN(C)C,residual activity,[3],110%
same,residual activity,[4],120%
COc1cccc(-c2cc(=O)c3ccccc3o2)c1N,residual activity,[3],106%
same,residual activity,[4],109%
Cc1nc2cc3nc(-c4cccs4)cnc3cc2n1C,residual activity,[3],100%
same,residual activity,[4],105%
CC(C)(C)c1nc2c3ccc(F)cc3c3c(=O)[nH]ccc3c2[nH]1,residual activity,[3],98%
same,residual activity,[4],104%
O=c1cc(-c2cccc3c2Sc2ccccc2S3)oc(N2CCOCC2)c1,residual activity,[3],99%
same,residual activity,[4],103%
CC#CC(=O)Nc1cc2c(Nc3ccc(F)c(Cl)c3)ncnc2cn1,residual activity,[3],101%
same,residual activity,[4],107%
COc1ccc(CNC(=O)Nc2ncc([N+](=O)[O-])s2)cc1,residual activity,[3],116%
same,residual activity,[4],106%
O=C1NC(=O)c2cc(Nc3ccc(F)cc3)c(Nc3ccc(F)cc3)cc21,residual activity,[3],101%
same,residual activity,[4],107%
O=C1NC(=O)c2c1c1c3ccccc3[nH]c1c1[nH]c3cc(Br)ccc3c21,residual activity,[3],103%
same,residual activity,[4],106%
Cn1cc(/C=C2\C(=O)Nc3ccc(S(N)(=O)=O)cc32)c2ccccc21,residual activity,[3],96%
same,residual activity,[4],101%
O=c1c2ccccc2[nH]c(=S)n1CCN1CCC(=C(c2ccc(F)cc2)c2ccc(F)cc2)CC1,residual activity,[3],112%
same,residual activity,[4],107%
CC(=O)O/N=C1\C(=C2\C(=O)Nc3cc(Br)ccc32)Nc2ccccc21,residual activity,[3],115%
same,residual activity,[4],109%
O=C1c2ccccc2-[n+]2ccc3c([nH]c4ccccc43)c21,residual activity,[3],108%
same,residual activity,[4],107%
C[C@@H](N)[C@H]1CC[C@H](C(=O)Nc2ccncc2)CC1,residual activity,[3],88%
same,residual activity,[4],76%
CCOc1cc2ncnc(Nc3cccc(Br)c3)c2cc1OCC,residual activity,[3],101%
same,residual activity,[4],109%
O=C1NC(=O)/C(=C/c2ccc3c(c2)OC(F)(F)O3)S1,residual activity,[3],102%
same,residual activity,[4],111%
NCCNc1ncc(C(N)=O)c(Nc2cccc(C(F)(F)F)c2)n1,residual activity,[4],112%
COc1ccc(CNc2nc(N(CCO)CCO)nc3c2ncn3C(C)C)cc1,residual activity,[3],118%
same,residual activity,[4],111%
COc1cc2ncnc(N3CCN(C(=O)Nc4ccc(Oc5ccccc5)cc4)CC3)c2cc1OC,residual activity,[3],106%
same,residual activity,[4],107%
O=C1Cc2c([nH]c3ccc([N+](=O)[O-])cc23)-c2ccccc2N1,residual activity,[3],104%
same,residual activity,[4],104%
Cn1nc2c3c(cccc31)C(=O)c1ccccc1-2,residual activity,[3],111%
same,residual activity,[4],108%
Cn1c2ccccc2c2c3c(c4c5ccccc5n(CCC#N)c4c21)CNC3=O,residual activity,[3],106%
same,residual activity,[4],105%
CC(C)(C)n1nc(Cc2cccc3ccccc23)c2c(N)ncnc21,residual activity,[3],96%
same,residual activity,[4],107%
